# Results taken from the antibiotic and cytotoxicity screens of Wong et al. (2023).
# About 3,300 (8.5%) of roughly 39,000 compounds were called active. The entries come from a sample that favours actives as a whole.
# System: HepG2
# Assay: cytotoxicity call (relative viability < 0.9)
# Settings: 10 µM
row,SMILES,cytotoxicity call
1,O=C(C[C@@H]1C=C[C@H](NS(=O)(=O)c2ccc(F)cc2)[C@H](CO)O1)N1CCC(Cc2ccccc2)CC1,inactive
2,C[N+](C)(C)CCCC[C@@H]1NC(=O)[C@H]2C[C@@H](C(=O)NCCCCCCN)[C@@H](c3ccc(O)cc3)N2C1=O,inactive
3,Cc1cccnc1[C@H](c1ccc(F)cc1)N(C)C(=O)C1CCN(CCOc2ccc(Cl)cc2Cl)CC1,inactive
4,C[C@@H]1CCCCO[C@H](CN(C)C(=O)Nc2ccc(F)cc2)[C@@H](C)CN([C@H](C)CO)C(=O)c2cc(NC(=O)NC3CCCCC3)ccc2O1,inactive
5,COc1ccc(-n2c(C)cc(CN)c2C)cc1,inactive
6,O=C(C[C@@H]1CC[C@@H]2[C@H](COC[C@@H](O)CN2C(=O)Nc2ccc(Cl)cc2)O1)NC1Cc2ccccc2C1,active
7,Cc1noc(C)c1S(=O)(=O)N(C)C[C@H]1OCCCC[C@H](C)Oc2ccc(NC(=O)Nc3ccccc3)cc2C(=O)N([C@H](C)CO)C[C@@H]1C,inactive
8,C[C@H]1CN([C@@H](C)CO)C(=O)c2cc(NS(=O)(=O)c3cn(C)cn3)ccc2O[C@H]1CN(C)S(=O)(=O)c1ccccc1,inactive
9,CC(C)(C)OC(=O)Nc1cccc([C@@H]2CC(=O)N(C(=O)OCc3ccccc3)[C@@H]2C(=O)Nc2cccc3cccnc23)c1,inactive
10,C[C@H](CO)N1C[C@H](C)[C@@H](CN(C)S(C)(=O)=O)Oc2cc(C#Cc3ccc(F)cc3)ccc2S1(=O)=O,inactive
11,CC1OC(n2cc(F)c(=O)[nH]c2=O)C(O)C1O (centres undefined),inactive
12,C[C@@H]1NC(=O)[C@@H](N)CNC(=O)[C@H]([C@H]2CCN=C(N)N2)NC(=O)/C(=C\NC(N)=O)NC(=O)[C@H](CNC(=O)C[C@@H](N)CCCN)NC1=O,inactive
13,COc1cc(CN2CCC(C(=O)N[C@@H](c3ccc(-c4ccccc4)cc3)c3cnccn3)CC2)cc(OC)c1,active
14,CN(C)CCCNC(=O)C[C@@H]1CC[C@@H]2[C@H](COC[C@H](O)CN2S(=O)(=O)c2ccc(Cl)cc2)O1,inactive
15,N=C(N=C(N)N)Nc1cccc(Cl)c1,inactive
16,CNC[C@@H]1Oc2c(NS(=O)(=O)c3cn(C)cn3)cccc2C(=O)N([C@H](C)CO)C[C@@H]1C,inactive
17,COCC(=O)Nc1ccc2c(c1)C(=O)N(C)C[C@@H](OC)[C@H](C)CN(Cc1ccccc1F)[C@H](C)CO2,inactive
18,CO[C@@H]1CN(C)C(=O)c2cc(NS(=O)(=O)c3cn(C)cn3)ccc2OC[C@H](C)N(CC2CC2)C[C@@H]1C,inactive
19,COc1ccc(S(=O)(=O)Nc2ccc3c(c2)C(=O)N([C@H](C)CO)C[C@@H](C)[C@@H](CN(C)Cc2ccc(C(F)(F)F)cc2)OCCCC[C@@H](C)O3)cc1,active
